{"source": "paper PMC5540273", "about": "(PLoS ONE, 2017);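 further: KINOMEscan kinase panel screen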", "conditions_in_all_cases": "concentration: 1 μM, replicates: in singlicate; n = 1", "key": {"NIM1": {"system": "T1, NIM1", "T1 construct": "gene MGC42105"}, "NLK": {"system": "NLK"}, "OSR1": {"system": "T2, OSR1", "T2 construct": "gene OXSR1"}, "PAK1": {"system": "PAK1"}, "PAK2": {"system": "PAK2"}, "PAK3": {"system": "PAK3"}, "PAK4": {"system": "PAK4"}, "PAK6": {"system": "PAK6"}, "PAK7": {"system": "PAK7"}, "PCTK1": {"system": "T3, PCTK1", "T3 construct": "gene CDK16"}}, "data": [{"smiles": "Nc1ncnc2c1nc(-c1ccccc1)n2-c1ccccc1", "note": "[SKF-97293]", "values": [{"measurement": "%Inh", "setting": "NIM1", "value": 66, "unit": "%"}, {"measurement": "%Inh", "setting": "NLK", "value": 0, "unit": "%"}, {"measurement": "%Inh", "setting": "OSR1", "value": 39, "unit": "%"}, {"measurement": "%Inh", "setting": "PAK1", "value": 29, "unit": "%"}, {"measurement": "%Inh", "setting": "PAK2", "value": 56, "unit": "%"}, {"measurement": "%Inh", "setting": "PAK3", "value": 27, "unit": "%"}, {"measurement": "%Inh", "setting": "PAK4", "value": 16, "unit": "%"}, {"measurement": "%Inh", "setting": "PAK6", "value": 8, "unit": "%"}, {"measurement": "%Inh", "setting": "PAK7", "value": 0, "unit": "%"}, {"measurement": "%Inh", "setting": "PCTK1", "value": 9, "unit": "%"}]}, {"smiles": "NCCCC(NC(=O)c1cc(Br)c(-c2ccnc3[nH]ccc23)s1)c1ccccc1.O=C(O)C(F)(F)F.O=C(O)C(F)(F)F", "note": "(stereo not shown) [GSK1287544]", "values": [{"measurement": "%Inh", "setting": "NIM1", "value": 15, "unit": "%"}, {"measurement": "%Inh", "setting": "NLK", "value": 0, "unit": "%"}, {"measurement": "%Inh", "setting": "OSR1", "value": 57, "unit": "%"}, {"measurement": "%Inh", "setting": "PAK1", "value": 2, "unit": "%"}, {"measurement": "%Inh", "setting": "PAK2", "value": 41, "unit": "%"}, {"measurement": "%Inh", "setting": "PAK3", "value": 67, "unit": "%"}, {"measurement": "%Inh", "setting": "PAK4", "value": 2, "unit": "%"}, {"measurement": "%Inh", "setting": "PAK6", "value": 56, "unit": "%"}, {"measurement": "%Inh", "setting": "PAK7", "value": 29, "unit": "%"}, {"measurement": "%Inh", "setting": "PCTK1", "value": 10, "unit": "%"}]}, {"smiles": "CC(=O)Nc1nc2cnc(Nc3cc(NC(=O)c4cccc(C5(C#N)CC5)c4Cl)ccc3C)nc2s1", "values": [{"measurement": "%Inh", "setting": "NIM1", "value": 6, "unit": "%"}, {"measurement": "%Inh", "setting": "NLK", "value": 33, "unit": "%"}, {"measurement": "%Inh", "setting": "OSR1", "value": 0, "unit": "%"}, {"measurement": "%Inh", "setting": "PAK1", "value": 12, "unit": "%"}, {"measurement": "%Inh", "setting": "PAK2", "value": 0, "unit": "%"}, {"measurement": "%Inh", "setting": "PAK3", "value": 0, "unit": "%"}, {"measurement": "%Inh", "setting": "PAK4", "value": 7, "unit": "%"}, {"measurement": "%Inh", "setting": "PAK6", "value": 0, "unit": "%"}, {"measurement": "%Inh", "setting": "PAK7", "value": 9, "unit": "%"}, {"measurement": "%Inh", "setting": "PCTK1", "value": 6, "unit": "%"}]}, {"smiles": "CCc1ccc(-c2ccc3c(c2)-c2c(cnn2C)S(=O)(=O)N3C)cc1", "values": [{"measurement": "%Inh", "setting": "NIM1", "value": 0, "unit": "%"}, {"measurement": "%Inh", "setting": "NLK", "value": 11, "unit": "%"}, {"measurement": "%Inh", "setting": "OSR1", "value": 0, "unit": "%"}, {"measurement": "%Inh", "setting": "PAK1", "value": 0, "unit": "%"}, {"measurement": "%Inh", "setting": "PAK2", "value": 2, "unit": "%"}, {"measurement": "%Inh", "setting": "PAK3", "value": 0, "unit": "%"}, {"measurement": "%Inh", "setting": "PAK4", "value": 1, "unit": "%"}, {"measurement": "%Inh", "setting": "PAK6", "value": 9, "unit": "%"}, {"measurement": "%Inh", "setting": "PAK7", "value": 0, "unit": "%"}, {"measurement": "%Inh", "setting": "PCTK1", "value": 0, "unit": "%"}]}, {"smiles": "O=c1[nH]cc(-c2ccc(N3CCOCC3)cc2)c2sc(-c3cn[nH]c3)cc12", "note": "[GSK2276055]", "values": [{"measurement": "%Inh", "setting": "NIM1", "value": 30, "unit": "%"}, {"measurement": "%Inh", "setting": "NLK", "value": 0, "unit": "%"}, {"measurement": "%Inh", "setting": "OSR1", "value": 1, "unit": "%"}, {"measurement": "%Inh", "setting": "PAK1", "value": 8, "unit": "%"}, {"measurement": "%Inh", "setting": "PAK2", "value": 26, "unit": "%"}, {"measurement": "%Inh", "setting": "PAK3", "value": 0, "unit": "%"}, {"measurement": "%Inh", "setting": "PAK4", "value": 0, "unit": "%"}, {"measurement": "%Inh", "setting": "PAK6", "value": 17, "unit": "%"}, {"measurement": "%Inh", "setting": "PAK7", "value": 31, "unit": "%"}, {"measurement": "%Inh", "setting": "PCTK1", "value": 4, "unit": "%"}]}, {"smiles": "O=C(Nc1n[nH]c2cc(-c3ccoc3)ccc12)C1CC1", "note": "[SB-738481]", "values": [{"measurement": "%Inh", "setting": "NIM1", "value": 100, "unit": "%"}, {"measurement": "%Inh", "setting": "NLK", "value": 4, "unit": "%"}, {"measurement": "%Inh", "setting": "OSR1", "value": 0, "unit": "%"}, {"measurement": "%Inh", "setting": "PAK1", "value": 0, "unit": "%"}, {"measurement": "%Inh", "setting": "PAK2", "value": 15, "unit": "%"}, {"measurement": "%Inh", "setting": "PAK3", "value": 18, "unit": "%"}, {"measurement": "%Inh", "setting": "PAK4", "value": 0, "unit": "%"}, {"measurement": "%Inh", "setting": "PAK6", "value": 0, "unit": "%"}, {"measurement": "%Inh", "setting": "PAK7", "value": 0, "unit": "%"}, {"measurement": "%Inh", "setting": "PCTK1", "value": 61, "unit": "%"}]}, {"smiles": "O=C(Nc1cccc(-c2nn3ccccc3c2-c2ccnc(Nc3cccc(C(F)(F)F)c3)n2)c1)c1c(F)cccc1F", "note": "[GSK292658]", "values": [{"measurement": "%Inh", "setting": "NIM1", "value": 2, "unit": "%"}, {"measurement": "%Inh", "setting": "NLK", "value": 33, "unit": "%"}, {"measurement": "%Inh", "setting": "OSR1", "value": 19, "unit": "%"}, {"measurement": "%Inh", "setting": "PAK1", "value": 9, "unit": "%"}, {"measurement": "%Inh", "setting": "PAK2", "value": 6, "unit": "%"}, {"measurement": "%Inh", "setting": "PAK3", "value": 21, "unit": "%"}, {"measurement": "%Inh", "setting": "PAK4", "value": 0, "unit": "%"}, {"measurement": "%Inh", "setting": "PAK6", "value": 0, "unit": "%"}, {"measurement": "%Inh", "setting": "PAK7", "value": 0, "unit": "%"}, {"measurement": "%Inh", "setting": "PCTK1", "value": 2, "unit": "%"}]}, {"smiles": "Clc1ccc(-c2nn3ncccc3c2-c2ccnc(Nc3ccc4c(c3)OCCO4)n2)cc1", "note": "[GW829116]", "values": [{"measurement": "%Inh", "setting": "NIM1", "value": 0, "unit": "%"}, {"measurement": "%Inh", "setting": "NLK", "value": 61, "unit": "%"}, {"measurement": "%Inh", "setting": "OSR1", "value": 0, "unit": "%"}, {"measurement": "%Inh", "setting": "PAK1", "value": 0, "unit": "%"}, {"measurement": "%Inh", "setting": "PAK2", "value": 28, "unit": "%"}, {"measurement": "%Inh", "setting": "PAK3", "value": 0, "unit": "%"}, {"measurement": "%Inh", "setting": "PAK4", "value": 0, "unit": "%"}, {"measurement": "%Inh", "setting": "PAK6", "value": 2, "unit": "%"}, {"measurement": "%Inh", "setting": "PAK7", "value": 0, "unit": "%"}, {"measurement": "%Inh", "setting": "PCTK1", "value": 0, "unit": "%"}]}, {"smiles": "Nc1ncc(-c2ccc3nccc(-c4ccncc4)c3c2)cc1S(=O)(=O)N1CCOCC1", "note": "[GSK1627798]", "values": [{"measurement": "%Inh", "setting": "NIM1", "value": 0, "unit": "%"}, {"measurement": "%Inh", "setting": "NLK", "value": 0, "unit": "%"}, {"measurement": "%Inh", "setting": "OSR1", "value": 0, "unit": "%"}, {"measurement": "%Inh", "setting": "PAK1", "value": 9, "unit": "%"}, {"measurement": "%Inh", "setting": "PAK2", "value": 20, "unit": "%"}, {"measurement": "%Inh", "setting": "PAK3", "value": 5, "unit": "%"}, {"measurement": "%Inh", "setting": "PAK4", "value": 0, "unit": "%"}, {"measurement": "%Inh", "setting": "PAK6", "value": 0, "unit": "%"}, {"measurement": "%Inh", "setting": "PAK7", "value": 0, "unit": "%"}, {"measurement": "%Inh", "setting": "PCTK1", "value": 3, "unit": "%"}]}, {"smiles": "Cl.Cl.NCC(NCc1ccc(-c2ccnc3[nH]ccc23)s1)c1ccccc1", "note": "(stereo not shown) [GSK1321565]", "values": [{"measurement": "%Inh", "setting": "NIM1", "value": 0, "unit": "%"}, {"measurement": "%Inh", "setting": "NLK", "value": 8, "unit": "%"}, {"measurement": "%Inh", "setting": "OSR1", "value": 10, "unit": "%"}, {"measurement": "%Inh", "setting": "PAK1", "value": 0, "unit": "%"}, {"measurement": "%Inh", "setting": "PAK2", "value": 0, "unit": "%"}, {"measurement": "%Inh", "setting": "PAK3", "value": 69, "unit": "%"}, {"measurement": "%Inh", "setting": "PAK4", "value": 0, "unit": "%"}, {"measurement": "%Inh", "setting": "PAK6", "value": 2, "unit": "%"}, {"measurement": "%Inh", "setting": "PAK7", "value": 0, "unit": "%"}, {"measurement": "%Inh", "setting": "PCTK1", "value": 0, "unit": "%"}]}]}
